Screens from PubChem.
Shn3 3UTR inh: reduces Shn3 3'UTR luciferase signal in osteoblasts | 360,000 tested, 0.52% active | inhibition, % at 12.5 µM | Clone20 osteoblast Shn3 3'UTR firefly luciferase, 24 h | AID 588674;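 active = mean inhibition of at least 75% with every replicate also reaching 75%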;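 note: 0% = median of neutral control wells and 100% = pilot-screen positive control compound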
HIF-2a inh: inhibitors of HIF-2a | 786-0 RCC cells HIF-2a reporter, luciferase luminescence, overnight | inhibition, % at 18.8 µM | 360,000 tested, 0.72% active | AID 624352;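 active = inhibition of the luminescence signal of 40% or more relative to plate controls, in a single-dose primary screen at 18.75 µM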
Peg3 prom inh-1: reduces Peg3 promoter-driven luciferase expression in HeLa. HeLa PEG-Prom luciferase reporter, luminescence, overnight. inhibition, % at 20 µM. 360,000 tested, 1.7% active. AID 588405;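 active = inhibition of at least 50% at 20 µM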
KKLEB cytotox: reduces viability of KKLEB cystic fibrosis airway cells | activity change (cytotoxicity), % at 5 µM | 360,000 tested, 0.36% active | KKLEB CF airway cells viability, ATPlite luminescence, overnight; active compounds read low; cells stimulated with P. aeruginosa culture filtrate;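 active = corrected activity change at or below -50% at 5 µM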
CF NFkB block: inhibitors of cystic fibrosis induced NF-kB; 360,000 tested, 0.86% active; inhibition, % at 5 µM; KKLEB NF-kB-GFP reporter, PAF-induced, GFP fluorescence overnight;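 active = at least 50% inhibition at 5 µM, scaled per plate between neutral and stimulator controls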;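 note: PAF is a Pseudomonas aeruginosa culture filtrate used as stimulus; plate controls were PAF-stimulated DMSO wells for no effect and unstimulated DMSO wells for full effect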
TRPM1 prom inh: reduces MITF-dependent TRPM1 promoter luciferase signal. inhibition, % at 12.5 µM. SK-MEL-5 TRPM1 promoter luciferase, 24 h. 330,000 tested, 0.83% active;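 active = mean inhibition across replicates of 60% or more, whatever share of single replicates reaches that level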
Peg3 prom inh-2: confirmation of Peg3 promoter inhibitors. shares compounds with Peg3 prom inh-1. HeLa PEG-Prom luciferase reporter, luminescence, overnight. inhibition, % at 20 µM. 1,300 tested, 84% active. AID 602417;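 active = at 20 µM dose, 40% or more inhibition averaged across four replicates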
CF NFkB inh conf: confirmation of cystic fibrosis induced NF-kB inhibitors; shares compounds with CF NFkB block; KKLEB CF airway cells, PAF-induced NF-kB-GFP fluorescence, overnight; inhibition, % at 5 µM; 1,300 tested, 64% active; AID 602472; in the data active = inhibition above about 40%;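 note: stimulus PAF is a Pseudomonas aeruginosa filtrate and not platelet activating factor; plate controls were DMSO wells with stimulus for no effect and unstimulated DMSO wells for full effect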
Mdm2 MdmX conf: Mdm2/MdmX (human) interaction inhibition, confirmed; shares compounds with HIF-2a inh; SaOS-2 split-luciferase Mdm2/MdmX complementation, luminescence; AID 504601; inhibition, % at 8 µM; 740 tested, 99% active;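 active = mean inhibition of the luminescence signal across two replicates at or above 26 percent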
Target sequence (O15151 whole entry, looked up): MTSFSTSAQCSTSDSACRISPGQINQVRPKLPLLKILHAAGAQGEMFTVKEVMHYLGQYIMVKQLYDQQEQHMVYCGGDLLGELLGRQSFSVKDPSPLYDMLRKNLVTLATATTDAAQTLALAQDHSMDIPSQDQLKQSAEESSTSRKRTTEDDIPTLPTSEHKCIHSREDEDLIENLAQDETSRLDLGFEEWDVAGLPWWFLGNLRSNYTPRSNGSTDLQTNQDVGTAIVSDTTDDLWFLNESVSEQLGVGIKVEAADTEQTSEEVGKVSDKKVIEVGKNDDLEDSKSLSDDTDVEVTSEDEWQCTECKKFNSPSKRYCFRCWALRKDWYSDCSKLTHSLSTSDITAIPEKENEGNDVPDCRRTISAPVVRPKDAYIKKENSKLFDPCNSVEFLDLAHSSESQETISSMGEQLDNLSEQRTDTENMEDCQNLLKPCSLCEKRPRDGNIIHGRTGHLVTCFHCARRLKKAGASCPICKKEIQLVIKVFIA
Target sequence (Q00987 whole entry, looked up): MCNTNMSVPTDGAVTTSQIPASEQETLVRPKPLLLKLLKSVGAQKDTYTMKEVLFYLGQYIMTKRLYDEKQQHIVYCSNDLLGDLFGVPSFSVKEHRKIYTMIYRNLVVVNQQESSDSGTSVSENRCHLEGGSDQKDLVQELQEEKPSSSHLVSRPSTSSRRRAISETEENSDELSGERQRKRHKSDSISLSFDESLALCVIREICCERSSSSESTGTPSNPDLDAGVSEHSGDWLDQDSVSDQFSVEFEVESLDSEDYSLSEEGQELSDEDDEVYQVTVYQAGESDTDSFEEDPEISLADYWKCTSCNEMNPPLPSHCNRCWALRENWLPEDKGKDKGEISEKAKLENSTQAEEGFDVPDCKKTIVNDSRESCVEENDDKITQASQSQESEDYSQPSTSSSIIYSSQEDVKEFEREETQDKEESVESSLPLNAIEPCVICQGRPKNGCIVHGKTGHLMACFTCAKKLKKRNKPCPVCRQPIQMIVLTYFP
HIF-2a inh conf: confirmation of HIF-2a inhibitors; 786-0 RCC cells, HIF-2a luciferase reporter luminescence, overnight; shares compounds with HIF-2a inh; 1,800 tested, 56% active; inhibition, % at 18.8 µM;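 active = mean inhibition across four replicates of at least 40 percent at the single tested concentration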
HIF-1a cs: HIF-1a inhibition counter-screen for HIF-2a hits. shares compounds with HIF-2a inh. MiaPaCa-2 HIF-1a luciferase reporter, desferoxamine, overnight. inhibition, % at 18.8 µM. 1,800 tested, 72% active;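 active = mean inhibition of the reporter signal across four replicates at the single tested dose of 50% or more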
An asterisk follows results filed as active; ? = inconclusive; nt = not tested or not shown. The list is not random: actives were taken first. Their share in the collection is about 2.8%.

SMILES	Shn3 3UTR inh	HIF-2a inh	Peg3 prom inh-1	KKLEB cytotox	CF NFkB block	TRPM1 prom inh	CF NFkB inh conf	others
O=[N+]([O-])c1ccc(O)c(/C=N/NC(=S)Nc2ccc(Cl)cc2Cl)c1	15.1	-77.7	11.9	-7.3	10.1	43.4	nt
Cc1ccc(N(CC(=O)NC2CCCCC2)S(=O)(=O)c2cccs2)cc1	2.9	13.6	-4.9	-13.3	7.7	-10.5	nt
O=C(COC(=O)c1ccccc1O)NC12CC3CC(CC(C3)C1)C2	-96.6	-44.6	-212.4	12.5	-10.0	nt	nt
COc1ccc(/C=C/c2nc3ccccc3n2C)cc1	73.4	49.2*	68.3*	-53.2*	-7.4	35.6	nt	Peg3 prom inh-2=78.3*;HIF-2a inh conf=88.8*;HIF-1a cs=90.9*
COc1cccc(/C=N/n2c(N)c(S(=O)(=O)c3cccs3)c3nc4ccccc4nc32)c1OC	-14.2	3.4	3.9	15.1	53.8*	25.4	10.9
Cc1ccc(C(=O)NCCc2cccs2)cc1	37.5	43.9*	62.2*	-23.7	-12.7	54.4	nt	Peg3 prom inh-2=44.3*;HIF-2a inh conf=62.1*;HIF-1a cs=57.3*
COc1ccc2cc3c(N)nn(C(=O)c4ccc(F)cc4)c3nc2c1	1.0	-0.9	-20.7	-4.1	62.6*	-9.2	72.1*	Mdm2 MdmX conf=91.5*
COc1ccccc1NC(=O)c1ccc2c(c1)C(=O)N(Cc1ccco1)C2=O	-7.5	2.8	6.9	-9.8	-3.3	-5.7	nt
Cn1ncc2c(O/N=C(\N)c3ccc(C(C)(C)C)cc3)ncnc21	4.5	93.1*	112.2*	-43.5	57.9*	80.1*	87.8*	Mdm2 MdmX conf=103.0*;HIF-2a inh conf=98.3*;HIF-1a cs=-197.5
C[n+]1c(-c2ccccc2)cc2c(=Cc3ccccc3)c3ccccc3n21	84.5	61.2*	102.8*	-28.7	46.5	98.1*	nt	Peg3 prom inh-2=95.5*;HIF-2a inh conf=93.0*;HIF-1a cs=104.0*
COc1cc(/C=C/C(=O)c2ccc(O)cc2)ccc1OCC#N	32.2	51.3*	97.2*	-17.1	65.2*	22.4	-4.7	HIF-2a inh conf=-13.3;HIF-1a cs=100.2*
COc1cc(C(=O)/C=C/c2cccnc2)c([N+](=O)[O-])cc1OC	26.3	89.5*	69.0*	-12.2	45.9	34.0	nt	Peg3 prom inh-2=96.0*;HIF-2a inh conf=73.3*;HIF-1a cs=96.3*
Cc1cccc(CS(=O)(=O)c2ncc(Cl)c(C(=O)NCc3ccccc3)n2)c1	95.3*	69.1*	96.5*	-26.1	86.4*	86.6*	81.6*	HIF-2a inh conf=69.1*;HIF-1a cs=62.2*
CN(c1ccccc1)c1ccc(/C=C/[N+](=O)[O-])cc1	94.2*	91.9*	103.2*	-9.0	65.4*	91.6*	-22.5	HIF-2a inh conf=84.7*;HIF-1a cs=105.0*
COc1ccc(C)c(NC(=O)NCCc2cnc[nH]2)c1	-21.5	13.2	23.1	-3.4	-3.9	-2.6	nt
COc1ccc(CN2C(=NC(=O)CCc3ccccc3)SC3CS(=O)(=O)CC32)cc1 (stereo not drawn)	21.6	9.0	34.6	11.0	-9.5	0.6	nt
S=C(NN=C(c1ccccc1)c1ccccn1)N(Cc1ccccn1)Cc1ccccn1	90.8*	48.6*	106.5*	-21.8	38.9	82.8*	nt	Peg3 prom inh-2=100.7*;HIF-2a inh conf=67.7*;HIF-1a cs=100.0*
O=C(Nc1cccc(NC(=O)c2ncn[nH]2)c1)c1cccc(Cl)c1	-1.8	6.2	6.9	4.4	2.6	-2.8	nt
CCc1cc(SC#N)cc(C)c1NC(=O)CCl	7.7	45.7*	-86.9	-48.2	66.0*	9.4	54.0*	HIF-2a inh conf=46.9*;HIF-1a cs=62.1*
Cc1ccc2nc(NC(=O)c3ccccn3)sc2c1	54.5	80.2*	106.2*	-67.2*	-5.1	93.8*	nt	Peg3 prom inh-2=96.3*;Mdm2 MdmX conf=101.7*;HIF-2a inh conf=88.7*;HIF-1a cs=79.5*
COC(=O)C1=C(C(=O)OC)[C@@H]2N(Cc3ccccc3)c3ccccc3[C@@]23C[C@@H](C(=O)OC)N(C(=O)c2ccc(Br)cc2)C3=N1	96.6*	1.5	84.5*	-23.5	69.1*	-3.6	78.1*	Mdm2 MdmX conf=97.7*
CC(C)c1ccc(C2NC(=S)NC3=C2C(=O)CC(C)(C)C3)cc1 (stereo not drawn)	13.1	12.2	-5.1	1.8	8.1	-16.1	nt
CN(C)CCNc1ncnc2c1sc1nc(N3CCOCC3)c3c(c12)CC(C)(C)SC3	5.8	54.0*	80.7*	-28.1	18.1	76.8*	nt	Peg3 prom inh-2=93.5*;HIF-2a inh conf=14.2;HIF-1a cs=80.1*
CC(Sc1nnc(-c2ccc(OC(F)F)cc2)n1N)C(=O)NCC1CCCO1 (stereo not drawn)	0.2	0.3	-5.0	12.4	-23.2	-6.9	nt
CCOC(=O)c1cc2c(=O)n3ccccc3nc2n(CCOC)c1=NC(=O)c1ccncc1	-21.2	6.6	7.5	1.5	1.8	-3.2	nt
SMILES	Shn3 3UTR inh	HIF-2a inh	Peg3 prom inh-1	KKLEB cytotox	CF NFkB block	TRPM1 prom inh	CF NFkB inh conf	others
Cc1cc(Sc2nnc(N)s2)c2ccccc2n1	?	40.9*	7.2	-27.3	89.1*	48.1	-7.2	HIF-2a inh conf=31.6;HIF-1a cs=0.9
O=[N+]([O-])c1ccc(Sc2nnnn2-c2ccccc2)c(Cl)c1	-21.5	6.2	17.9	-25.7	19.4	21.1	nt
Cn1nnnc1Sc1ncnc2scc(-c3ccccc3Cl)c12	-12.5	65.4*	105.6*	-23.5	56.2*	44.0	23.9	HIF-2a inh conf=31.8;HIF-1a cs=90.7*
COc1ccccc1N1CCN(C2C(=O)Nc3ccccc3-n3nnnc32)CC1 (stereo not drawn)	nt	0.2	nt	nt	nt	nt	nt
O=C(/C=C/c1cc(Br)ccc1O)c1ccco1	12.5	93.7*	106.6*	-1.5	93.8*	51.1	nt	Peg3 prom inh-2=99.2*;HIF-2a inh conf=46.3*;HIF-1a cs=102.3*
Cn1c(=O)[nH]c(=O)c2c1nc1n2CC(O)CN1c1ccccc1 (stereo not drawn)	-7.3	2.1	-5.6	0.3	-5.1	-11.8	nt
COc1ccc(OC)c(NC(=O)CCC(=O)Nc2nnc(C(C)C)s2)c1	-14.5	4.1	-2.0	-4.9	-13.3	-3.6	nt
CCN1CCN(Cc2ccc(NC(=O)c3ccc(C)c(NC(=O)c4ccc5n[nH]nc5c4)c3)cc2C(F)(F)F)CC1	-12.4	15.0	-9.6	-10.8	55.2*	29.0	69.5*
Clc1ccc(Cn2ncc3c(N4CCN(c5ccccc5)CC4)ncnc32)cc1	26.0	-29.2	91.8*	-35.6	90.6*	nt	99.7*
Cn1c(Sc2ccc(Cl)cc2)c(C=O)c2ccccc21	6.6	26.3	53.8*	-28.9	76.3*	18.9	81.1*	Mdm2 MdmX conf=92.5*
Cc1nn(C(C)(C)C)c(C)c1/C=N/OC(=O)Nc1ccc(Cl)c(Cl)c1	nt	94.4*	106.2*	-7.8	8.0	52.6	nt	Peg3 prom inh-2=97.3*;HIF-2a inh conf=97.8*;HIF-1a cs=99.8*
Cc1ccc(NC(=O)C2(C)CCN2Cc2cccc3c2OCO3)cc1O (stereo not drawn)	-5.8	-9.6	-8.8	2.1	18.7	nt	nt
